Experiment in all cases: DAPPL (digital affinity profiling via proximity ligation, sequencing); 10 mM Tris-HCl pH 7.5, 50 mM NaCl, 1 mM DTT, 4% glycerol, room temperature, 30 min; GST-TFs on glutathione beads, 16-mer random dsDNA library, 0.1% formaldehyde crosslink after washing; high values mean tight binding
The target in assay [1] is T1, FLI1 (Homo sapiens, UniProt Q01543 1-452).
T1 sequence: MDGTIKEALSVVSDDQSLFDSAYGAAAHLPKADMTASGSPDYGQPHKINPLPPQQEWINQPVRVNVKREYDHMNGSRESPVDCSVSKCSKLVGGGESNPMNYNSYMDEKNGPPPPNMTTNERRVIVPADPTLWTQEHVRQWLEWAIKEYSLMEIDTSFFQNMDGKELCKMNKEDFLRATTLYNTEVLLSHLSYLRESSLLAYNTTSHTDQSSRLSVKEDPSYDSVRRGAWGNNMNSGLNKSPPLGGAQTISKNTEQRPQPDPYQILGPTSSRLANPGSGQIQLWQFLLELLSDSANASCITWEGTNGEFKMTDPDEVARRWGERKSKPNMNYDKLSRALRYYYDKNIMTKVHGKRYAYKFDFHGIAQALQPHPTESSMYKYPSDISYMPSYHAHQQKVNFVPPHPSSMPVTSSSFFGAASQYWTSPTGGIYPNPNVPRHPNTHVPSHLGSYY
To be noted: protein: recombinant; tags: N-terminal GST; dsDNA, one strand shown. The method in brief: (§1)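 Sequencing on an Illumina NextSeq500 followed washing, crosslinking with 0.1% formaldehyde, proximity ligation (BsaI/T4 ligase, 1 h, 37 °C) and PCR amplification of pools that had been incubated for 30 min at room temperature with 200 nmole of a random double-stranded 16-mer DNA library in Tris/NaCl/DTT/glycerol buffer. Each pool held DNA-barcoded human transcription factors, expressed in yeast as GST fusions and captured on glutathione beads, plus a tag-only sample. Binding signal is a hexamer's read frequency for a factor divided by its frequency in the tag-only sample.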

Assay [2] addresses T2, ELK1 (Homo sapiens, UniProt P19419 1-428).
T2 sequence: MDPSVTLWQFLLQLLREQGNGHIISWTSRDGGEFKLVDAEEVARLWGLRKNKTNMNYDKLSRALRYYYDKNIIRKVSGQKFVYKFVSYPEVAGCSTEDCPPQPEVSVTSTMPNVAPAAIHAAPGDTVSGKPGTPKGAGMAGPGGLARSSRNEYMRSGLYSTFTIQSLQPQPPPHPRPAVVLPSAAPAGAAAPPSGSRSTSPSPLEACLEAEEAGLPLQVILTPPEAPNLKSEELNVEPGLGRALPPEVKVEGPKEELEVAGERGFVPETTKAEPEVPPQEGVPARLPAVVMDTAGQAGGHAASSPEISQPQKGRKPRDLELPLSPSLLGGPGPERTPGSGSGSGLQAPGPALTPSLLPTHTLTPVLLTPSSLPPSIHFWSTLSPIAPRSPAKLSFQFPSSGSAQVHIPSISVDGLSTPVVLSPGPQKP
To be noted: protein: recombinant; tags: N-terminal GST; dsDNA, one strand shown. Put shortly:
as §1

Assay [3] has as its target T3, GABPA (Homo sapiens, UniProt Q06546 1-454).
T3 sequence: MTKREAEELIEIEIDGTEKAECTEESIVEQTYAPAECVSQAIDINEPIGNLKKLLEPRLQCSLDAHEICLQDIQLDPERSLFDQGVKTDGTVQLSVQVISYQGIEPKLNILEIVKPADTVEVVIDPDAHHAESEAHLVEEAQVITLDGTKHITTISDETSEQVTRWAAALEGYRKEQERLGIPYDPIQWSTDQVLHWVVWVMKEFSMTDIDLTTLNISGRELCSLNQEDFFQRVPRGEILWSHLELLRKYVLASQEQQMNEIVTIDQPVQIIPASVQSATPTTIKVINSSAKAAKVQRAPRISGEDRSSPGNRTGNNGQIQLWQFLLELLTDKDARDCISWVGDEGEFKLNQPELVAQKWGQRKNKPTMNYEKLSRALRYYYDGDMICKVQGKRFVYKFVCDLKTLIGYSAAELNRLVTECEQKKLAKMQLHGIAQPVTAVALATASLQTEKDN
To be noted: protein: recombinant; tags: N-terminal GST; dsDNA, one strand shown. The method in brief: as §1

The target of assay [4] is T4, ERG (Homo sapiens, UniProt P11308 1-479).
T4 sequence: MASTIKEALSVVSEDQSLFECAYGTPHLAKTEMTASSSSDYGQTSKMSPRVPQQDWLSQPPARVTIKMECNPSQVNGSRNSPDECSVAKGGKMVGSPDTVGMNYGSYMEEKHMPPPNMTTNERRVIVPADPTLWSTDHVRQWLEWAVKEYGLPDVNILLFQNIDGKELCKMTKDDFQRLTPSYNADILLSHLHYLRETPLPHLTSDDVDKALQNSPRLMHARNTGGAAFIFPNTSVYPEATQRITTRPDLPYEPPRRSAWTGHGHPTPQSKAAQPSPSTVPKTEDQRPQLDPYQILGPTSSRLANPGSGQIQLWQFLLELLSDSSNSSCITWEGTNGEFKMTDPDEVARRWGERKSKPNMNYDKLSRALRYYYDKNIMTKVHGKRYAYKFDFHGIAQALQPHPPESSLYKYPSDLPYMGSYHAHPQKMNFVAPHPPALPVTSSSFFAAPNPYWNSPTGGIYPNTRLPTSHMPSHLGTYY
To be noted: protein: recombinant; tags: N-terminal GST; dsDNA, one strand shown. The method in brief: as §1

Assay [5] concerns the target ELF1 (Homo sapiens, UniProt P32519 1-619). To be noted: protein: recombinant; tags: N-terminal GST; dsDNA, one strand shown. Put shortly: as §1
Assay [6] has as its target T5, EHF (Homo sapiens, UniProt Q9NZC4 1-300).
T5 sequence: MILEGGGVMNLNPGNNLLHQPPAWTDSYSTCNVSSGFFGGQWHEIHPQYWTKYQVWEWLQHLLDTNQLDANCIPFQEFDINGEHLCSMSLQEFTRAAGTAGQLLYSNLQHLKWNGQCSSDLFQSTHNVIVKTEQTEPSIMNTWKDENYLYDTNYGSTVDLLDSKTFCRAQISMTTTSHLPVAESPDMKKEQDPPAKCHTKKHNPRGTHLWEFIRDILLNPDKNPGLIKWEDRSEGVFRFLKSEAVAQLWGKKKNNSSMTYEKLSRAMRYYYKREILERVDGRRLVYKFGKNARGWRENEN
To be noted: protein: recombinant; tags: N-terminal GST; dsDNA, one strand shown. Put shortly:
as §1

Assay [7] concerns the target SPI1 (Homo sapiens, UniProt P17947 1-270). To be noted: protein: recombinant; tags: N-terminal GST; dsDNA, one strand shown. The method in brief:
as §1

For assay [8], the target named is SPIB (Homo sapiens, UniProt Q01892 1-262). The conditions noted are these: protein: recombinant; tags: N-terminal GST; dsDNA, one strand shown. Put shortly: as §1
The target of assay [9] is T6, ELK3 (Homo sapiens, UniProt P41970 1-407).
T6 sequence: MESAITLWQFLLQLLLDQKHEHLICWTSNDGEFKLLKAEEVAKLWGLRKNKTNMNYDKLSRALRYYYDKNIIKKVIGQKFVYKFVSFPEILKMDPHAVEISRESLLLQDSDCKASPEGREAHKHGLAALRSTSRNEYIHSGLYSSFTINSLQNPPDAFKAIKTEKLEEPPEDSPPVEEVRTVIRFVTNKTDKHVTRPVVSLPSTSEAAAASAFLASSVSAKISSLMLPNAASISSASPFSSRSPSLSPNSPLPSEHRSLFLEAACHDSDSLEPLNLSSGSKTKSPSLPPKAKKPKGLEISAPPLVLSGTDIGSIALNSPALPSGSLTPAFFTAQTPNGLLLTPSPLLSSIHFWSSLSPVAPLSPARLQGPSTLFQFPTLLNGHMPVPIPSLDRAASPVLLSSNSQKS
The conditions noted are these: protein: recombinant; tags: N-terminal GST; dsDNA, one strand shown. Put shortly:
as §1

The target of assay [10] is T7, FEV (Homo sapiens, UniProt Q99581 1-238).
T7 sequence: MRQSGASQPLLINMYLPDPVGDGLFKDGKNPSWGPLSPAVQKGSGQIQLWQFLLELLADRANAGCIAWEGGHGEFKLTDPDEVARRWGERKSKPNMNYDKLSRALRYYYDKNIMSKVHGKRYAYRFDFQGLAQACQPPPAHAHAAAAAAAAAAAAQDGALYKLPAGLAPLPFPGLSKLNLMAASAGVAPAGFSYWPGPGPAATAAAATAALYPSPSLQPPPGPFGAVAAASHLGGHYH
The conditions noted are these: protein: recombinant; tags: N-terminal GST; dsDNA, one strand shown. The method in brief:
as §1

Assay [11] has as its target ETV5 (Homo sapiens, UniProt P41161 1-510). The conditions noted are these: protein: recombinant; tags: N-terminal GST; dsDNA, one strand shown. The method in brief:
as §1

Assay [12] deals with HSF1 (Homo sapiens, UniProt Q00613 1-529). To be noted: protein: recombinant; tags: N-terminal GST; chain copies: 3; dsDNA, one strand shown. The method in brief:
as §1

Assay [13] has as its target T8, SPIC (Homo sapiens, UniProt Q8N5J4 1-248).
T8 sequence: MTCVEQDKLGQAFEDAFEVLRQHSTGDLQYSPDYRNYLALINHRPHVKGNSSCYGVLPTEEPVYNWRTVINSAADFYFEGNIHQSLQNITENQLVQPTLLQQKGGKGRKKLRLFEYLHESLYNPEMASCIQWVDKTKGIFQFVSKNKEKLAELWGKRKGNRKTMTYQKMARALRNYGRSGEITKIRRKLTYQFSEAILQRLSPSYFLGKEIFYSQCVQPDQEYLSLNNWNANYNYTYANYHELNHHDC
The conditions noted are these: protein: recombinant; tags: N-terminal GST; dsDNA, one strand shown. The method in brief:
as §1

Assay [14] deals with ELF4 (Homo sapiens, UniProt Q99607 1-663). The conditions noted are these: protein: recombinant; tags: N-terminal GST; dsDNA, one strand shown. Put shortly: as §1
The target of assay [15] is T9, ELK4 (Homo sapiens, UniProt P28324-2 1-405).
T9 sequence: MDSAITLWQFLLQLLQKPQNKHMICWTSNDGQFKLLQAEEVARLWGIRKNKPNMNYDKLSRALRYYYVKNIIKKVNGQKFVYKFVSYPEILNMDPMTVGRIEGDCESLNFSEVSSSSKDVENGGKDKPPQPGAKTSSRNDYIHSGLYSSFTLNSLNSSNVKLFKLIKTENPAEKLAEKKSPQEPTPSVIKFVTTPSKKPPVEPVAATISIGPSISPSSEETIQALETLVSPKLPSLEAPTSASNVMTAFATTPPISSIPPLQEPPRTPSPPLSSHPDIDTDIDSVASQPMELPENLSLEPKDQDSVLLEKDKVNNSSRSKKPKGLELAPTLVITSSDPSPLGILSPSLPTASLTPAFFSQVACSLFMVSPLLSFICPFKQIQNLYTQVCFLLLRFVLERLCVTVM
To be noted: protein: recombinant; tags: N-terminal GST; dsDNA, one strand shown. The method in brief:
as §1

Assay [16] deals with T10, ETV2 (Homo sapiens, UniProt O00321 1-342).
T10 sequence: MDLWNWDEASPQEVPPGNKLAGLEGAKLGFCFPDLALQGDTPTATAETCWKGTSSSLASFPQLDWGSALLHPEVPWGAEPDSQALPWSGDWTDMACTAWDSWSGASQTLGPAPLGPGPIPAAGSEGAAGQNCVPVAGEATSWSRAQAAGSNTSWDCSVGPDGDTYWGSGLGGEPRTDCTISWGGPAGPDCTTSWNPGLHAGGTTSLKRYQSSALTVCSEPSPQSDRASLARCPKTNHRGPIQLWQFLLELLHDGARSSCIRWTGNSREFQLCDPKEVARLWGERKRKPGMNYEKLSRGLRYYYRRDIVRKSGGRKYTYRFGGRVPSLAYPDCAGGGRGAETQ
The conditions noted are these: protein: recombinant; tags: N-terminal GST; dsDNA, one strand shown. The method in brief: as §1

Assay [17] addresses T11, ELF3 (Homo sapiens, UniProt P78545 1-371).
T11 sequence: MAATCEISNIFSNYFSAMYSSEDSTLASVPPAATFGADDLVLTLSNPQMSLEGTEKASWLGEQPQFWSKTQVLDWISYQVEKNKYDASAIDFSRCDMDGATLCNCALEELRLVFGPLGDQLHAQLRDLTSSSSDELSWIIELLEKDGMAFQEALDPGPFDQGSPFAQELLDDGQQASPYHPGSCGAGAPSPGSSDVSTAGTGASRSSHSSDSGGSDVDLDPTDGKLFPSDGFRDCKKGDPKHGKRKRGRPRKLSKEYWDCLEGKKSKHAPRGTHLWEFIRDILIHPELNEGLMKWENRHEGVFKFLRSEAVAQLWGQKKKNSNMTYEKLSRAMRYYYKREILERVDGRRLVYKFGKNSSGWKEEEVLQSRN
The conditions noted are these: protein: recombinant; tags: N-terminal GST; dsDNA, one strand shown. Put shortly: as §1

Assay [18] has as its target ETV1 (Homo sapiens, UniProt P50549 1-477). To be noted: protein: recombinant; tags: N-terminal GST; dsDNA, one strand shown. Put shortly: as §1

ELF4, sequence (Q99607 whole entry): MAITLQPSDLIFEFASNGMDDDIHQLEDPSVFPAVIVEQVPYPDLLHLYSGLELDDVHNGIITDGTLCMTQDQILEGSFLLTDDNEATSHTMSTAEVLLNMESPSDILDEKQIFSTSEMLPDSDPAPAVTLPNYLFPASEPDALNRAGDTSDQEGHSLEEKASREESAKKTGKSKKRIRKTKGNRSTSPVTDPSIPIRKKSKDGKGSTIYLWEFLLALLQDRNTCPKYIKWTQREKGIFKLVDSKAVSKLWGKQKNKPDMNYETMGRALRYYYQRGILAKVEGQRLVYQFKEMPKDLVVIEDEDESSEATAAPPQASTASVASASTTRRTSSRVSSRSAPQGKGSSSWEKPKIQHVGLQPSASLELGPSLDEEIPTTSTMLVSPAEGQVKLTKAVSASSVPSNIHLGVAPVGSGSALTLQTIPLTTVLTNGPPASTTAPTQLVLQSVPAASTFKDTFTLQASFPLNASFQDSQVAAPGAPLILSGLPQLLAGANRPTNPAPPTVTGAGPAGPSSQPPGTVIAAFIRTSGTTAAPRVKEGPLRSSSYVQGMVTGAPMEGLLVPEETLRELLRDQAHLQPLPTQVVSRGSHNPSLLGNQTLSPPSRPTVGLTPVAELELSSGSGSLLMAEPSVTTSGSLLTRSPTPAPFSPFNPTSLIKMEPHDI
ETV5, sequence (P41161 whole entry): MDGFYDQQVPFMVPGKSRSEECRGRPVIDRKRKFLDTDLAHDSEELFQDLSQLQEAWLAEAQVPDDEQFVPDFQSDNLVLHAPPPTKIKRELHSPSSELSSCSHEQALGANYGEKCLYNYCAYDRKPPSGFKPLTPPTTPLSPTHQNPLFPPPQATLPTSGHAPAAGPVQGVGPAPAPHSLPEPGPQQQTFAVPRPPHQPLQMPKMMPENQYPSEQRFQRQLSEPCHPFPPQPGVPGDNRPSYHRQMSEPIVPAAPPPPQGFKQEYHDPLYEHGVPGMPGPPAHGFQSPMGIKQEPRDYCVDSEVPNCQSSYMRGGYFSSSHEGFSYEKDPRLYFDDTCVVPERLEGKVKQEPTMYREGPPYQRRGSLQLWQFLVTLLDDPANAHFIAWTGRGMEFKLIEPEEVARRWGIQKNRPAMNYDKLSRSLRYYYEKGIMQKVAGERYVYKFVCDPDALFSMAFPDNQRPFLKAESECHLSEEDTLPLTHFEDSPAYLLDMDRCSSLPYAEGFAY
SPIB, sequence (Q01892 whole entry): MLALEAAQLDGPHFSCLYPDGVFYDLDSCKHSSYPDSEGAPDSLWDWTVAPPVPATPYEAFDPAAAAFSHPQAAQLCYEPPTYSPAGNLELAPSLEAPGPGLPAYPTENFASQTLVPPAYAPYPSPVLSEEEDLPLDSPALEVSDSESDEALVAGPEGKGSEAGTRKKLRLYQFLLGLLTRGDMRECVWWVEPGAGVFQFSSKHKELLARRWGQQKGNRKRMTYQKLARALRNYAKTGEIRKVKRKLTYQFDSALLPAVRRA
ELF1, sequence (P32519 whole entry): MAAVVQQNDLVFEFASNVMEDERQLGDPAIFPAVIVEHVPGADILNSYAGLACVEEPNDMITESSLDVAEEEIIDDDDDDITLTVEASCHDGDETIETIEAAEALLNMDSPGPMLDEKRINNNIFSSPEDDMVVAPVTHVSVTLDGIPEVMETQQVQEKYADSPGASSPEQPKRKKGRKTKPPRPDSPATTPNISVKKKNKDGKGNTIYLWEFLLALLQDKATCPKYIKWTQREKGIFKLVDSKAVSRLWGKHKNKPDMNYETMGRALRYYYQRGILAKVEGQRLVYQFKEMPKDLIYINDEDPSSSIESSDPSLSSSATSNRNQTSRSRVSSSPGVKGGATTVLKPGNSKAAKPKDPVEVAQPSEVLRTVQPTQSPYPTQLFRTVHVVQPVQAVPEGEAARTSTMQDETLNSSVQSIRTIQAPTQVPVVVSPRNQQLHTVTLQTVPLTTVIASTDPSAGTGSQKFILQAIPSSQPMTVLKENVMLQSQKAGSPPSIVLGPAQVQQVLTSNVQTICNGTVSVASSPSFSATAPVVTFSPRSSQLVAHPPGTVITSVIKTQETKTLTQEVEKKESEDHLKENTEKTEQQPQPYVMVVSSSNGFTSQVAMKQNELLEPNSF
ETV1, sequence (P50549 whole entry): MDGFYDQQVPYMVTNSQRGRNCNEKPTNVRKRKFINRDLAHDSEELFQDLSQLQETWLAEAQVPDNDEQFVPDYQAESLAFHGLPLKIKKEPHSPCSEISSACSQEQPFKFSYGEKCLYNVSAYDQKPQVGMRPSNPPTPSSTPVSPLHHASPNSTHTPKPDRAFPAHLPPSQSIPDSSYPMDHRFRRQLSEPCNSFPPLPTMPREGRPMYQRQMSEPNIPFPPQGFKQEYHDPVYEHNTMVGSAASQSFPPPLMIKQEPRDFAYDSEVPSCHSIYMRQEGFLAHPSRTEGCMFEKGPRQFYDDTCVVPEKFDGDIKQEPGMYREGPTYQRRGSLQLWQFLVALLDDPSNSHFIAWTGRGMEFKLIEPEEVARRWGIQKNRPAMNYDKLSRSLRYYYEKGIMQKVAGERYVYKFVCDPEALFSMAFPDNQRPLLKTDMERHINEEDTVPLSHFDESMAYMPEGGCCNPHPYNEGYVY
HSF1, sequence (Q00613 whole entry): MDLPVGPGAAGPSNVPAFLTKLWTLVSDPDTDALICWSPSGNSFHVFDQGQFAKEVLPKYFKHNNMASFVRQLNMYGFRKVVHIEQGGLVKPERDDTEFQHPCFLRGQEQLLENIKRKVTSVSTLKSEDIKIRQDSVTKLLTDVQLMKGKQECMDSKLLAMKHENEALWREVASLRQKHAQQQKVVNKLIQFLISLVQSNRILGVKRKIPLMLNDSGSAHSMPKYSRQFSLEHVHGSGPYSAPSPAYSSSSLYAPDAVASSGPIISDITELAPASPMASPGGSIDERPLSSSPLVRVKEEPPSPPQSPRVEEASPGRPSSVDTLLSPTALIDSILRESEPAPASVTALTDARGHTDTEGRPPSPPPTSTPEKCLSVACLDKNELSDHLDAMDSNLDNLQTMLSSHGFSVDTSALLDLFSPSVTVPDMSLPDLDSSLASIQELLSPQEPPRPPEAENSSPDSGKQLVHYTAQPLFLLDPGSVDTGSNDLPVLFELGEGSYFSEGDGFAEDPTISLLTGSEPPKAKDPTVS

ACGAAC: the binding signal is 1.11 fold enrichment (6-mer frequency, TF over GST control) in [1]; 1.15 fold enrichment (6-mer frequency, TF over GST control) in assay [2]; 1.19 fold enrichment (6-mer frequency, TF over GST control) in [3]; 1.15 fold enrichment (6-mer frequency, TF over GST control) in assay [4]; 1.24 fold enrichment (6-mer frequency, TF over GST control) in assay [5]; 1.12 fold enrichment (6-mer frequency, TF over GST control) in assay [6]. In addition, the binding signal in [7] is 1.1 fold enrichment (6-mer frequency, TF over GST control); in assay [8], 1.22 fold enrichment (6-mer frequency, TF over GST control); in assay [9] it was 1.13 fold enrichment (6-mer frequency, TF over GST control); in assay [10], 1.15 fold enrichment (6-mer frequency, TF over GST control); in assay [11], 1.22 fold enrichment (6-mer frequency, TF over GST control); in [12], 1.19 fold enrichment (6-mer frequency, TF over GST control). Moreover, the binding signal was 1.07 fold enrichment (6-mer frequency, TF over GST control) in [13]; 1.22 fold enrichment (6-mer frequency, TF over GST control) in assay [14]; 1.18 fold enrichment (6-mer frequency, TF over GST control) in assay [15]; 1.18 fold enrichment (6-mer frequency, TF over GST control) in assay [16]; 1.22 fold enrichment (6-mer frequency, TF over GST control) in [17]; 1.09 fold enrichment (6-mer frequency, TF over GST control) in assay [18].

These data come from paper PMC7862700, “An all-to-all approach to the identification of sequence-specific readers for epigenetic DNA modifications on cytosine”.
